# DRD3 agonist = D3 dopamine receptor (human) agonism; AID 652048; max activation, %; P35462; actives 0.58% (n = 410,000); D3R DiscoveRx beta-arrestin cells, luminescence, 90 min; in the data active = max activation above about 30%; note: 0% is about no effect
# Target sequence (P35462 whole entry, looked up): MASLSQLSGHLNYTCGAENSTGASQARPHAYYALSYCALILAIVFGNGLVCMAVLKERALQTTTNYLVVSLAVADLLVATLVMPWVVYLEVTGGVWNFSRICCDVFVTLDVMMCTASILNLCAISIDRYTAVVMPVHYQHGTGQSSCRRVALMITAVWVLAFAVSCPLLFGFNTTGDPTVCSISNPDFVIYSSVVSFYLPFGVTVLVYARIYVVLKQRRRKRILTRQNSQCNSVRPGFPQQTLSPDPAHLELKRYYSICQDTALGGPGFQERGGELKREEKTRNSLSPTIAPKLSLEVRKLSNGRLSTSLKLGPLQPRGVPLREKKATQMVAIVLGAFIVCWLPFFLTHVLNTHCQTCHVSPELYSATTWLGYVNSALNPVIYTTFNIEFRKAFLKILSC
#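 Cells at 1500/well, incubated overnight, then treated with pinned compounds (dopamine as control) for 90 min at 37 degrees C. DiscoveRx reagent added for 30 - 60 minutes at room temperature; luminescence read.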
# TSHR antagonist = antagonists of human thyroid stimulating hormone receptor; activity change, negative = inhibition, % at 11.5 µM; TSHR-expressing cells, TSH-stimulated cAMP HTRF, 2 h; active compounds read low; P16473; actives 0.2% (n = 330,000); AID 504810;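 active = activity change below a set negative limit, meaning inhibition stronger than a set level, cut at about -70% in these data; inconclusive = activity change between two set negative limits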; note: % is set by controls: 0 for no effect and ±100 for the full control effect
#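 Antagonism was scored as loss of TSH-driven cAMP in TSHR cells, stimulated with 4nM TSH (EC80) for 2 hours at 37 deg C and detected by homogeneous HTRF competition immunoassay.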
# DRD3 antagonist = blocks the human D3 dopamine receptor; D3R cells, DiscoveRx beta-arrestin luminescence, antagonist mode; active compounds read low; max response, negative = inhibition, %; actives 2.5% (n = 360,000); in the data active = max response below about -50%; inconclusive = no clear call, values can overlap the other calls; note: % is set by controls: 0 for no effect and ±100 for the full control effect
#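 Cells expressing the human receptor were seeded at 1500 cells/well, incubated overnight at 37 degrees C in 5% CO2, then exposed to library compounds with dopamine controls for 90 minutes at 37 degrees C before luminescent detection.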
# B2AR arrestin = recruits beta-arrestin to the human beta2-adrenergic receptor. actives 0.02% (n = 330,000). beta-arrestin recruitment to beta2AR, cell-based reporter. Potency, µM (doses to about 46.1 µM), inactives show at the top dose activation, usual class: activators. P07550; active = well fitted activation curve with a large enough effect; inconclusive = small, poorly fitted or top-dose-only effect;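 note: potency is the fitted concentration of half-maximal effect; 0% = DMSO controls and full agonism = EC100 isoproterenol or metaproterenol; nearly all actives have a fitted effect of over 65% in size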
# * marks the source's active call; other numbers are inactive results; ? = inconclusive; . = no result shown; ! = not active in a repeat. In the library only some 2.9% were active in any assay of this set; here they are far more common.
SMILES,DRD3 agonist,TSHR antagonist,DRD3 antagonist,B2AR arrestin
COc1cccc(-n2c(=O)c3c(C)c(C)sc3n(CC(=O)NCCc3ccc(OC)c(OC)c3)c2=O)c1,8,.,.,.
O=C(Nc1c(-c2ccc3c(c2)OCO3)[nH][nH]c1=O)c1ccc2c(c1)OCO2,-8,.,-78*,.
Cc1cc(C)n(/N=C/c2cc(Cl)cc(Cl)c2O)c(=O)c1,-28,-5,-77*,0%
O=C(O)c1ccc(Nc2nc3ccccc3nc2NS(=O)(=O)c2cccs2)cc1,5,14,-5,0%
Cc1cccnc1C(NC(=O)C1CCN(Cc2ccc(Cl)cc2)CC1)c1ccccc1 (centres undefined),-29,.,-102*,.
Cc1ccc(S(=O)(=O)N2CCCCC2)cc1NC(=O)CNCc1ccco1,38*,38,1,-1%
Cc1ccc2nc(COc3ccccc3NC(=O)c3ccccc3F)cc(=O)n2c1,7,.,.,.
CCCCOc1ccc(C(=O)NCCS(=O)(=O)N2CCN(c3ccccc3OC)CC2)cc1,20,.,.,.
NC(=O)CSC1=N/C(=C\c2ccco2)C(=O)N1c1ccc(OC(F)F)cc1,6,-12,3,0%
CCN(CC)C(=S)SCC(=O)c1ccccc1,-5,-15,-10,0%
COc1ccc(Cl)cc1NC(=O)CN(c1cccc(C)c1C)S(=O)(=O)c1ccccc1,0,.,.,.
OC1(c2ccc(F)cc2)CCN(Cc2ccccc2)C1 (centres undefined),-23,-7,-29,1%
O=C(CN1CCN(Cc2ccc3c(c2)OCO3)CC1)Nc1ccc2c(c1)OCO2,-5,-1,?,-1%
COc1ccc2c(c1)C=C(CN1CCC(CO)(CCc3ccccc3)CC1)CO2,-22,14,-87*,1%
O=C(NCCN1CCN(c2cccc(Cl)c2)CC1)C1CCCN(S(=O)(=O)c2cnc[nH]2)C1 (centres undefined),6,3,-86*,0%
CCOCCCNC(=O)C(c1ccc(Cl)cc1)N(Cc1ccc2c(c1)OCO2)C(=O)c1ccc(NC(C)=O)cc1 (centres undefined),-1,.,.,.
Cc1ccc(-c2cn3c4c(=O)n(C)c(=O)n(C)c4nc3n2-c2cccc(Cl)c2)cc1,-6,.,.,.
CC(c1ccc2ccccc2c1)c1ccccc1C(=O)O (centres undefined),-1,.,-15,.
O=C(COc1ccc(Cl)cc1)NCc1ccccc1,4,-16,9,0%
CCSc1nsc(NC(=O)Nc2ccccc2F)n1,-1,-20,1,-1%
COc1cccc(OCc2cc(C(=O)N3CCN(c4ccccc4O)CC3)no2)c1,7,-22,6,0%
COc1ccc(CC2(CO)CCN(C/C=C/c3ccccc3OC)CC2)cc1,-26,11,-93*,0%
O=C(Nc1ccc2c(c1)OCCO2)N1CCN(c2ccccc2)CC1,-2,12,-52*,0%
Cc1cc2c(c(=O)n1Cc1cccnc1)C(c1cccs1)C(C#N)=C(N)O2 (centres undefined),-7,-23,-51*,0%
CCN(CC)C(=O)[C@H]1C[C@H](CC(=O)NCCN2CCOCC2)C(=O)N2CCc3c([nH]c4ccc(Cl)cc34)[C@]12C,-19,27,0,0%
SMILES,DRD3 agonist,TSHR antagonist,DRD3 antagonist,B2AR arrestin
COCCNC(=O)Cn1cc(/C=C(\C#N)C(=O)NC2CCCC2)c2ccccc21,-5,16,-60*,0%
Cc1ccc(CNC(=O)CSc2nc3c(sc4ccccc43)c(=O)n2CCCC(=O)NCCO)cc1,7,.,.,.
COc1ccc(C(=O)C2CCCN(Cc3ccc4c(c3)OCCO4)C2)cc1F (centres undefined),-29,5,-26,1%
O=C(/C=C/c1ccccc1)c1cc(Br)ccc(=O)c1O,-7,-85*,0,0%
O=C(Nc1ccccc1N1CCOCC1)C1=NN(c2ccccc2)C(=O)CC1,-4,-5,-52*,0%
COc1ccc(OC)c(NC(=O)CCN2CCN(c3ccccc3)CC2)c1,30*,-9,-53*,-1%
Cc1nc2nc(CNC(=O)c3cccc(F)c3)nn2c(C)c1CCC(=O)Nc1cccc(Cl)c1,-13,.,.,.
COC(=O)CN1C(c2ccc(OC)cc2)=Nc2ccc(Cl)cc2C1c1ccccc1 (centres undefined),-16,23,-60*,0%
Cc1cc(NC(=O)CCNS(=O)(=O)c2cc(Br)cnc2N)ccc1Br,-4,-13,-51*,0%
O=C(/C=C\c1ccccc1)NC1CC(=O)N(c2ccccc2)C1 (centres undefined),45*,.,.,.
COC(=O)c1sccc1-n1cc2c(c1-c1ccccc1)c(=O)n(C)c(=O)n2C,-7,.,0,.
CN1CCc2c(sc(NC(=O)Cc3ccc(F)cc3)c2C(N)=O)C1,-3,-1,-51*,0%
C=CCc1cc(OC)ccc1OCCOCCC(C(=O)OCC)C(=O)OCC,7,-1,2,0%
COc1cc2c(cc1OC)[C@@H]1CC(=O)[C@@H](CC(C)C)CN1CC2,-18,.,.,.
COC(=O)c1ccc2c(c1)C(C)(C)C(/C=C/c1ccc(O)cc1)=[N+]2C,-51,-12,?,0%
Nc1c2c(nc3ccc(Br)cc13)N(Cc1ccccc1)CC2,-3,5,-59*,0%
Cc1ccccc1Nc1c(-c2ccc(O)cc2)nc2c(C)cccn12,-4,.,.,.
COc1ccc(CCn2c(SCCN3CCCCC3)nc3ccccc3c2=O)cc1OC,-3,15,-103*,0%
O=C(/C=C/c1ccccc1)NCCO,-16,.,.,.
Cc1ccnc2ccc(P(=O)(c3ccccc3)c3ccccc3)cc12,.,0,.,0%
COC(=O)Nc1ncc(CN2CCc3ccccc3C2)s1,-33,3,-74*,0%
NC(N)=Nc1nc(CCN2C(=O)c3ccccc3C2=O)cs1,48*,-44,22,0%
CN1CCN(C(=O)C23CCC(C)(c4nc5ccccc5nc42)C3(C)C)CC1 (centres undefined),-8,2,-51*,0%
COc1cc2[nH]c(=O)n(CCCCCC(=O)N3CCN(c4ccc(Cl)cc4)CC3)c(=O)c2cc1OC,-11,.,.,.
CC(=O)Nc1cc(C(=O)N2CCCC2)ccc1Sc1ccc(Cl)cc1,63*,-10,58,-1%
SMILES,DRD3 agonist,TSHR antagonist,DRD3 antagonist,B2AR arrestin
CCN1CCCC1CNC(=O)c1ccc(Sc2ccccc2Cl)c([N+](=O)[O-])c1 (centres undefined),-15,0,-75*,1%
CCn1c(=S)sc2c(=O)n(CC(=O)Nc3ccccc3OC)c(C)nc21,1,-134*,21,0%
CCCNC(=O)C(Cc1cccc(C#N)c1)NC(=O)c1ccc(C#N)cc1 (centres undefined),90*,7,-7,0%
S=c1[nH]nc(-c2ccco2)n1/N=C/c1ccc(Cl)cc1Cl,1,-10,-54*,0%
COc1cccc(-c2nc(CS(=O)(=O)CC(=O)NCCc3ccc(Cl)cc3)c(C)o2)c1,-3,.,.,.
CCC1Nc2ncnc(N3CCCCC3)c2N(Cc2ccc(OC)cc2)C1=O (centres undefined),-27,-5,-64*!,-2%
Cc1ccc(Cl)cc1N1CCN(C(=O)C2CCCN(S(=O)(=O)c3ccc(Br)s3)C2)CC1 (centres undefined),1,.,.,.
